Screening results (PubChem BioAssay)
The list is not random: actives were taken first. Their share in the collection is about 9.5%.
SARS PLP yeast: SARS-CoV PLP inhibition in yeast; AID 485353; Potency, µM (series often up to 32.9 µM), actives largely listed as activators; 330,000 tested, 0.19% active; S. cerevisiae expressing SARS-CoV PLpro, growth rescue; calls by dose curve; also: nearly all actives have a fitted effect of over 55% in size
RE007 growth inh: less growth of the S. pombe RE007 Vpr strain; S. pombe RE007 Vpr strain, BacTiter-Glo ATP luminescence, 24 h; 360,000 tested, 0.21% active; Potency, µM (doses to about 92.2 µM), actives largely listed as inhibitors; active = well fitted falling curve with a large enough effect; inconclusive = small, poorly fitted or top-dose-only effect; inactive = no such curve, though single readings can be large or run the other way; also: nearly all actives have a fitted effect of over 50% in size
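Fission yeast RE007 carrying one integrated HIV-1 vpr copy, seeded at OD 0.01 in PMG+AL medium with 23 nL pinned compound. Grown 24 h at 30 degrees; viability read by BacTiter-Glo luminescence after 5 min.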
NS1 function inh: blocks influenza NS1 protein function. Potency, µM (highest dose often 46.1 µM). 270,000 tested, 0.4% active; calls by dose curve; also: actives are rising curves; nearly all actives have a fitted effect of over 50% in size
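In this qHTS, NS1 from influenza A is expressed in budding yeast, where it slows growth. Cells are switched from glucose to 2% galactose medium (pH 6.0, -URA), treated with compound, and growth recovery is read at OD600.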
Pf growth 48h: P. falciparum growth inhibition at 48 hours (one generation) | P. falciparum luciferase growth in erythrocytes, 48 h | Potency, µM (series often up to 28.7 µM), most hits filed as inhibitors | 310,000 tested, 5.9% active
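Here the parasites carry a stable luciferase gene and grow inside erythrocytes in Albumax-based RPMI medium with compound for one erythrocytic cycle. Activity is scored as loss of luminescent signal.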
Pf growth 96h: P. falciparum growth inhibition at 96 hour, primary screen for plastid delayed-death inhibitors. P. falciparum luciferase reporter growth, 96 h. 320,000 tested, 6.9% active. AID 504834. Potency, µM (top dose mostly 28.7 µM), usual class: inhibitors
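Delayed-death screen, second-generation endpoint: infected erythrocytes, 2% hematocrit, 0.05% parasitemia final; 96 hours at 37 C, 5% CO2; luciferase detection reagent; luminescence decrease equals reduced growth.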
Of the large screens only hits and unclear results are named; the others gave an inactive call. Unless noted, calls follow the shape of the dose curve; as a rule, active = well fitted inhibition curve with a large enough effect; inconclusive = small, poorly fitted or top-dose-only effect, or another doubt; inactive = no such curve, though single readings can be large or run the other way.

C=CCCC(=O)N1C[C@H]2CCN(C)[C@H]2C[C@H]1c1ccc(Br)cc1	none (no result: SARS PLP yeast, NS1 function inh, Pf growth 48h, Pf growth 96h)
CCOc1ccc(NC(=O)NNC(=O)COc2ccc3ccccc3c2)cc1	Pf growth 96h 2.62µM
Cc1cc(Br)ccc1NC(=O)CNC(=O)CN(C)C1CCS(=O)(=O)C1 (configuration not stated)	none (no result: NS1 function inh)
CCc1ccc(/C=C2\Oc3ccc(C(=O)OC)cc3C2=O)cc1	Pf growth 48h inconclusive
O=C(NCC1CCCO1)C(c1cccs1)N(Cc1ccccc1)C(=O)c1ccc(-c2ccccc2)[nH]1 (configuration not stated)	NS1 function inh inconclusive, Pf growth 48h inconclusive
c1ccc(Cn2nnc(CNc3ccccc3)c2-c2c(CNc3ccccc3)nnn2Cc2ccccc2)cc1	Pf growth 48h 2.6µM, Pf growth 96h 1.9µM
CCOc1c(/C=C(\C#N)C(N)=O)c2ccccc2n1CC	Pf growth 96h 13µM
COc1ccc2cc(CN(CCCN3CCOCC3)Cc3nnnn3C3CCCC3)c(=O)[nH]c2c1	Pf growth 48h 10µM, Pf growth 96h 5.2µM
O=C(NC1CCN(Cc2ccccc2)CC1)c1cc(S(=O)(=O)Nc2ccc(F)cc2)ccc1Cl	Pf growth 48h 9.3µM, Pf growth 96h 9.3µM (no result: NS1 function inh)
O=C(CSc1ccccc1C(=O)O)NC1CCCCCC1	Pf growth 96h inconclusive
Cc1ccc(-n2nc3c(=O)n(CC(=O)NC4CCCCCC4)nc(C)c3c2C)cc1	Pf growth 96h 13µM
COc1ccc([C@H]2CC(=O)C=C(c3cccc4c3Oc3ccccc3S4)C2)cc1OC	Pf growth 48h inconclusive, Pf growth 96h inconclusive (no result: NS1 function inh)
Cc1cc(C(=O)Nc2sc3c(c2C#N)CCC(C(C)(C)C)C3)no1 (configuration not stated)	Pf growth 96h 10.4µM (no result: Pf growth 48h)
CCOc1ccc2nc(NC(=O)C3CCN(c4cnccn4)CC3)sc2c1	Pf growth 48h 9.28µM
COc1ccc(-c2cc(C(=O)N3CCN(C(c4ccccc4)c4ccccc4)CC3)no2)cc1	NS1 function inh inconclusive, Pf growth 48h inconclusive, Pf growth 96h 11.7µM
CC(C)CCn1nnnc1C(c1ccc(N(C)C)cc1)N1CCN(C(=O)c2ccco2)CC1 (configuration not stated)	Pf growth 48h inconclusive, Pf growth 96h 10.4µM
O=C(N[C@@H](Cc1ccccc1)c1nc2ccccc2[nH]1)c1cc([N+](=O)[O-])ccc1Cl	Pf growth 48h 14.7µM, Pf growth 96h inconclusive
Oc1ccc2ccccc2c1C=NCc1ccccc1	Pf growth 48h inconclusive, Pf growth 96h 13µM
CN1CCN(CCOc2cccc(Cl)c2)CC1	Pf growth 96h 10.4µM
COCCNC(=O)/C(C#N)=C/c1c(N2CCN(c3ccc(OC)cc3)CC2)nc2c(C)cccn2c1=O	Pf growth 96h inconclusive (no result: Pf growth 48h)
Cc1ccccc1C(=O)Nc1nncs1	none (no result: Pf growth 96h)
Cc1cc(C(=O)COC(=O)c2ccc3c(c2)NC(=O)CS3)c(C)n1CC1CCCO1 (configuration not stated)	none (no result: RE007 growth inh)
O=C(O)CSCc1cccc2ccccc12	none (no result: SARS PLP yeast, RE007 growth inh, Pf growth 48h, Pf growth 96h)
CCCCC1=CC2=C(c3ccco3)C(=O)C(C)(OC(=O)c3ccc(OC)cc3)C(=O)C2=CN1CCN1CCOCC1 (configuration not stated)	Pf growth 48h inconclusive, Pf growth 96h 10µM
CC(=O)c1ccc(NC(=O)CN2CCOCC2)cc1	Pf growth 96h 13.1µM
C[C@H](NCCN(C)C)[C@@H]1CCC2C3CCc4cc(O)ccc4[C@H]3CCC21C (some centres not stated)	none (no result: SARS PLP yeast, RE007 growth inh, Pf growth 48h, Pf growth 96h)
CN(C)S(=O)(=O)c1cccc(NC(=O)c2cccc(S(=O)(=O)N3CCCCC3)c2)c1	Pf growth 48h inconclusive, Pf growth 96h inconclusive (no result: NS1 function inh)
O=C(Nc1ccc(-c2ccccc2)cc1)c1ccco1	Pf growth 96h 4.7µM (no result: NS1 function inh)
CN(C(=O)CSc1nc2ccccc2c(=O)n1-c1ccccc1Cl)C1CCS(=O)(=O)C1 (configuration not stated)	none (no result: NS1 function inh, Pf growth 48h, Pf growth 96h)
CCOC(=O)c1ccc(N2C(=O)CC(N3CCC(C#N)(c4ccccc4)CC3)C2=O)cc1 (configuration not stated)	RE007 growth inh 22µM, Pf growth 48h inconclusive
CCC(=O)Nc1cccc(-c2cn3ccccc3n2)c1	Pf growth 96h 11.7µM
C=CCn1c2ccccc2c2nnc(SCCN3CCCCC3)nc21	Pf growth 48h inconclusive, Pf growth 96h 10µM
Cc1ccc(NC(=O)/C(=C\c2cccnc2)NC(=O)c2ccco2)cc1	Pf growth 48h inconclusive, Pf growth 96h 3.29µM
Cc1ccc2c(c1)c1c(n2C)C(C(N)=O)CCC1 (configuration not stated)	none
CCCNC(=O)c1ccc(N2CCC3(CC2)CC(c2cccc(Br)c2)=NO3)c(NC(=O)c2cccc(OC)c2)c1	Pf growth 48h inconclusive, Pf growth 96h 8.3µM (no result: NS1 function inh)
CCCNC(=O)C1CCC(CNS(=O)(=O)c2ccc3c(c2)CC(C)N3C(C)=O)CC1 (configuration not stated)	none
CCN(c1ccccc1)S(=O)(=O)c1ccc(OC)c(NC(=O)c2cc(Cl)ccn2)c1	Pf growth 48h inconclusive, Pf growth 96h 6.6µM (no result: NS1 function inh)
CCC(C)(C)n1nnnc1C(c1ccc(O)c(OC)c1)N1CCN(c2nc3ccccc3s2)CC1 (configuration not stated)	Pf growth 48h inconclusive
CN(C)C(=O)c1ccc(Oc2ccc(C(=O)N(C)C)cc2)cc1	Pf growth 96h 1.9µM
CCOC(=O)N1CCN(C(=O)C(=O)Nc2sc3c(c2C(N)=O)CC(C)(C)OC3)CC1	Pf growth 96h inconclusive
CC(=O)c1ccc(N2CCCC2)c(F)c1	none (no result: RE007 growth inh, Pf growth 96h)
COc1ccc(N2CCN(C(=O)CSc3nc4nc(C)cc(C)n4n3)CC2)cc1	Pf growth 48h inconclusive, Pf growth 96h 13µM (no result: NS1 function inh)
CC(=O)O[C@@H]1C[C@H]2C(C)(C)C(=O)C=C[C@]2(C)[C@H]2CC[C@@]3(C)[C@H](c4ccoc4)OC(=O)[C@H]4O[C@]43[C@@]21C	Pf growth 48h 1.65µM, Pf growth 96h 3.29µM
O=C1C=C(Nc2ccc(Cl)cc2)CC(c2ccco2)C1 (configuration not stated)	Pf growth 48h 9.3µM, Pf growth 96h inconclusive
O=c1cc(CSc2nc3ccccc3[nH]2)c2ccccc2[nH]1	none (no result: Pf growth 48h)
CCc1ccc(NC(=O)Cn2c3[n+](c4c(F)c(F)ccc42)CCCCC3)cc1	Pf growth 48h 3.7µM, Pf growth 96h inconclusive (no result: NS1 function inh)
COc1ccccc1C(=O)NCCC(=O)N1CCCCCCC1	Pf growth 48h inconclusive (no result: NS1 function inh)
COc1ccc(-c2ccc(-c3nc4ccc(C)cn4c3NC3CCCCC3)cc2OC)cc1	RE007 growth inh inconclusive, Pf growth 48h 12µM, Pf growth 96h 12µM (no result: NS1 function inh)
Cc1nn(C(C)C(=O)NC2CCCCCC2)c(=O)c2nn(-c3ccccc3)c(C)c12 (configuration not stated)	Pf growth 96h 12µM
